# Hits are enriched below; roughly 12% of the tested compounds scored in any of these assays.
# G9a block: inhibitors of human histone lysine methyltransferase G9a | Q96KQ7 | Potency, µM (series often up to 102 µM), for inactives: at the top dose activity, negative = inhibition, actives largely listed as inhibitors | actives 8.8% (n = 350,000) | G9a H3K9 monomethylation, AlphaScreen, 2 h; note: % is set by controls: 0 for no effect and ±100 for the full control effect; nearly all actives have a fitted effect of over 75% in size
#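 Step 1: enzyme (final 20 nM) with compound, 15 min RT. Step 2: substrate peptide 500 nM and SAM 20 uM, 2 h RT. Step 3: anti-H3K9me1 antibody and AlphaScreen beads, 10 min, then plate read.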
# HP1b chromo inh: HP1-beta chromodomain-methylated histone interaction inhibition | P83916 | AlphaScreen HP1-beta / biotin-H3K9me3 peptide binding | Potency, µM (titrated, usually from 114 µM), for inactives: top-dose activity change, negative = inhibition, most hits filed as inhibitors | actives 0.56% (n = 390,000) | AID 540317; note: nearly all actives have a fitted effect of over 70% in size
#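 Compound inhibition of the preformed complex between 50 nM HP1-beta and 50 nM biotinylated H3K9me3 peptide was read by AlphaScreen. Buffer was PBS pH 7.4 with 0.01% Tween-20. Incubations ran 30 min at room temperature, with 10 ug/mL donor/acceptor beads.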
# Sfp PPTase inh: blocks B. subtilis Sfp PPTase activity; Q9F4F7; Biochemical Sfp PPTase activity, qHTS; Potency, µM, for inactives: largest response in the series, negative = inhibition, hits mostly inhibitors; actives 3.5% (n = 310,000); AID 1490;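 note: the enzyme is Sfp with the accession as filed and its product quenches rhodamine fluorescence; 0% = enzyme reaction without inhibitor and -100% = no enzyme wells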
#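 Compounds were incubated with enzyme (final 15 nM) for 15 min at room temperature before substrate addition started the reaction. Fluorescence at 525 nm excitation, 598 nm emission was recorded immediately and after 30 minutes.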
# L3MBTL1 inh: inhibitors of human L3MBTL1 | Q9Y468 | AlphaScreen L3MBTL1–H3K9me1 peptide binding | Potency, µM (top dose mostly 57.1 µM), for the others: at the highest dose activity, negative = inhibition, actives largely listed as inhibitors | actives 0.66% (n = 230,000); note: % is set by controls: 0 for no effect and ±100 for the full control effect; nearly all actives have a fitted effect of over 60% in size
#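 L3MBTL1 (50 nM) pre-complexed 30 min with biotinylated H3(1-15)K9me1 peptide (75 nM), then compounds added for 30 min at room temperature; AlphaScreen streptavidin donor/nickel chelate acceptor beads (10 ug/mL final) read after 30 min dark incubation.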
# BAZ2B inh: inhibitors of human BAZ2B bromodomain; Q9UIF8; AlphaScreen BAZ2B-H3K14Ac peptide displacement; Potency, µM (highest dose often 114 µM), for the others: at the top dose activity change, negative = inhibition, hits mostly inhibitors; actives 4.4% (n = 360,000); AID 504333; note: % is set by controls: 0 for no effect and ±100 for the full control effect; nearly all actives have a fitted effect of over 60% in size
#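 AlphaScreen luminescence quantifies BAZ2B engagement of H3K14Ac peptide; the protein and biotinylated peptide are both at 50 nM final, buffer PBS pH 7.4 with 0.01% Tween-20, all steps at room temperature.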
# JMJD2A Tudor inh: blocks the human JMJD2A Tudor domain. AlphaScreen JMJD2A-Tudor / H3K4me3 peptide binding. Potency, µM (doses to about 114 µM), for inactives: top-dose activity change, negative = inhibition, usual class: inhibitors. actives 4.4% (n = 390,000). AID 504339; note: % is set by controls: 0 for no effect and ±100 for the full control effect; nearly all actives have a fitted effect of over 50% in size
# * hit, by the source's call; ? = inconclusive; · = no result given; [ ] = remark or other dose. Calls come from the whole dose curve; as a rule, active = well fitted curve in the direction sought with a large enough effect; inconclusive = small, poorly fitted or top-dose-only effect, or another doubt; inactive = no such curve, though single readings can be large; an effect the other way counts as inactive or inconclusive. Potency is the fitted concentration of half-maximal effect.
SMILES,G9a block,HP1b chromo inh,Sfp PPTase inh,L3MBTL1 inh,BAZ2B inh,JMJD2A Tudor inh
Cc1noc(C)c1CCC(=O)N1CCCC(CCC(=O)NCc2ccc(F)c(F)c2)C1 (configuration not stated),?,?,-3.1%,-4.5%,-23.8%,100µM*
O=C(O)c1ccc(/C=N/NC(=O)c2cc(-c3ccc4c5c(cccc35)CC4)n[nH]2)cc1,?,-13.6%,11.4%,-19.0%,50.1µM*,?
CCC(Oc1ccccc1)C(=O)Nc1ccccc1OCc1cc(=O)n2ccccc2n1 (configuration not stated),-25.9%[59 µM],23.9%[57 µM],·,·,11.4%,2.9%
CCOc1cc(N2CCOCC2)c(OCC)cc1NC(=O)COc1ncnc2ccccc12,?,10.7%,1.8%,·,?,-17.8%
Cc1ccc2c(=O)cc(C(=O)Nc3c(C)n(C)n(-c4ccccc4)c3=O)oc2c1,?,26.7%,·,·,-5.6%,-3.1%
O=C(O)C(c1ccccc1)N1C(=O)/C(=C/c2cccs2)SC1=S (configuration not stated),·,-20.0%,-13.1%,-9.2%,-9.7%,3.98µM*
Cc1c(P(=S)(c2ccccc2)c2ccccc2)[n+]2ccccc2n1CCCc1ccccc1,·,·,·,·,·,-17.0%
CCCc1nc(C)cc(N2CCN(c3ccccc3)CC2)n1,50.1µM*,46.9%,?,·,-33.4%,-20.4%
CCOC(=O)c1cnc2cc(C(F)(F)F)ccc2c1Nc1cc(C)ccc1OC,-14.0%[59 µM],-2.5%,·,·,-32.5%,-8.2%
COc1ccc2c(c1)c1c(c(=O)n(-c3cc(Cl)ccc3C)c(=O)n1Cc1ccc(F)cc1)n2C,-29.3%[59 µM],26.0%,·,·,-6.5%,6.6%
Cc1ccc(Cn2c(CCNC(=O)c3cccc(C)c3)nc3ccccc32)cc1,-25.9%[59 µM],9.9%,·,·,-3.0%,-21.8%
COC(=O)C1=C(C)N(c2ccc(C)c(C)c2)/C(=C/c2cccs2)C1=O,4.5%,-11.2%,2.9%,-5.5%,-7.2%,-16.1%
Cc1ccc(O)c(-c2n[nH]c3c2C(c2ccccc2F)N(Cc2ccco2)C3=O)c1 (configuration not stated),-33.1%[59 µM],-10.1%,·,·,-33.2%,?
Cc1cccn2c(=O)cc(CSc3nnc(NC(=O)c4ccc(F)cc4)s3)nc12,0.5%[59 µM],22.3%[57 µM],·,·,6.7%,11.7%
Cc1ccc(C2CC2c2n[nH]c(=S)n2-c2cccc(C)c2)cc1 (configuration not stated),14.1µM*,-19.1%,-16.4%,-17.8%,-30.6%,-27.1%[11.4 µM]
O=C(CSc1nc2ccsc2c(=O)n1CC1CCC(C(=O)O)CC1)c1ccc(Cl)cc1 (configuration not stated),56.2µM*,-19.1%,-16.5%,·,·,79.4µM*
COc1ccc(OC)c(NC(=O)CSc2nncc3ccc(OC)c(OC)c23)c1,·,9.3%,?,3.1%,79.4µM*,-33.1%
CSc1cccc(NC(=O)C2CCN(S(=O)(=O)c3ccc4[nH]c(=O)ccc4c3)CC2)c1,4.9%[59 µM],18.1%[57 µM],·,·,2.5%,-19.0%
Cn1c2cc(CO)sc2c2cnn(Cc3ccccc3F)c(=O)c21,·,·,·,·,·,-2.0%
COCCCNC(CC(=O)Nc1ccc(OC)cc1OC)C(=O)O (configuration not stated),?,-18.7%,-19.3%,·,-8.2%,10µM*
COc1cccc(N/N=C/c2cccc(Br)c2O)c1,2.24µM*,?,2.0%,-9.1%,?,-31.0%
Cn1cnnc1SCC(=O)Nc1ccc(C#N)cc1,9.1%[59 µM],20.0%,·,·,-9.2%,-8.2%
N#CC1(c2ccccc2)CCC(NCCc2ccccc2)CC1 (configuration not stated),25.1µM*,16.1%,-24.9%,·,56.2µM*,50.1µM*
Nc1c2c(nc3ccccc13)N(C1CCCCC1)CC2,?,-18.5%,-56.2%,-2.5%,?,7.08µM*
COc1ccc(NC(=O)CSc2nc(-c3ccccc3)nc3c2Cc2c(CO)cnc(C)c2O3)cc1Cl,-8.1%[59 µM],36.4%,·,·,?,-11.0%
SMILES,G9a block,HP1b chromo inh,Sfp PPTase inh,L3MBTL1 inh,BAZ2B inh,JMJD2A Tudor inh
CC(=O)c1ccc(NC(=O)Nc2nnc(N3CCCC(C)C3)s2)cc1 (configuration not stated),2.8%[59 µM],32.8%,·,·,-5.7%,-12.6%
COc1ccc(/C=N/NC(=O)CNC(=O)COc2ccccc2)cc1,6.2%[59 µM],5.6%,3.1%,-2.9%,9.1%,-6.4%
O=C(NCCCn1ccnc1)C(=O)NCC1OCCN1S(=O)(=O)c1ccc2c(c1)OCCO2 (configuration not stated),·,0.8%,18.0%,·,39.8µM*,?
CCN(Cc1ccccc1)C1CCN(Cc2ccccc2)CC1,70.8µM*,29.4%,4.6%,·,-23.9%,-6.0%
Fc1ccc(Br)cc1C1C=C(c2cccnc2)Nc2ncnn21 (configuration not stated),44.7µM*,43.0%,8.5%,-1.7%,-6.8%,?
NCCCCNc1ncnc2ccc(-c3ccc4c(c3)OCO4)cc12,·,·,·,·,·,-31.9%
Cc1cccc(OCC(=O)Nc2ccc(C(=O)OCc3cc(=O)n4nc(C5CC5)sc4n3)cc2)c1,0.0%[12.7 µM],25.0%,·,·,-0.8%,-1.0%
COc1ccc(C(=O)Nc2nc(-c3nnn(-c4ccc(C(C)C)cc4)c3C)ns2)cc1,7.4%[59 µM],-9.6%,·,·,-1.1%,-16.9%
CCN1CCN(c2oc(-c3ccc(COc4ccccc4C)o3)nc2C#N)CC1,5.1%[59 µM],?,·,·,11.4%,50.1µM*
Cc1ccc(OCc2nc(C#N)c(N3CCCCC3)o2)cc1,39.8µM*,?,-0.5%,?,28.2µM*,?
COc1cccc([C@@H]2Oc3ccc(OC)cc3C[C@H]2O)c1,·,·,17.5%,·,·,·
CSc1nc(N2CCN(CCO)CC2)c2sc3nc(-c4ccco4)c4c(c3c2n1)CCC4,-13.9%[59 µM],·,-16.9%,-6.7%,·,·
COc1ccsc1NC(=O)OCc1ccc(Cl)cc1,50.1µM*,-16.3%,-13.1%,·,?,?
COc1ccc(-c2sc(Nc3cccc4ccccc34)n[n+]2C)c(C)c1C,·,109.4%,·,·,·,40.7%
CCOC(=O)CN1NC2(CCCCC2)NC1=S,?,-19.8%,28.2µM*,·,-5.6%,17.8µM*
